HT1080 IDH1KD tx = qHTS for induction of synthetic lethality in tumor cells producing 2HG: qHTS for the HT-1080-IDH1KD cell line. HT-1080 IDH1 knockdown viability, ATP luminescence, 48 h. AID 686971, 2013. Potency, µM (titrated, usually from 46.1 µM), most hits filed as cytotoxic. 2% of 360,000 active
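CellTiter-Glo luminescence after 48 h compound exposure at 37 degrees C of IDH1-knockdown HT-1080 cells in 5% FBS RPMI. %Activity scaled between DMSO wells and cell-free media wells, with curves fitted and assigned curve classes.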
HT1080NT lethal = qHTS for induction of synthetic lethality in tumor cells producing 2HG: qHTS for the HT-1080-NT fibrosarcoma cell line; HT-1080-NT fibrosarcoma viability, CellTiter-Glo ATP luminescence, 48 h; Potency, µM (highest dose often 46.1 µM), actives largely listed as cytotoxic; 1.6% of 360,000 active;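 further: NT is the 2HG producing partner of a matched IDH1 knockdown line; nearly all actives have a fitted effect of over 55% in size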
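Read-out is CellTiter-Glo luminescence after 10 minutes at room temperature, following 48 hours' compound treatment of HT-1080-NT cells (750 cells/well, RPMI, 5% FBS, 37 degrees C).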
DT40 TDP1 CPT = qHTS for Inhibitors of human tyrosyl-DNA phosphodiesterase 1 (TDP1): qHTS in cells in presence of CPT. chicken DT40 Tdp1-/-;hTDP1 cells + 20 nM CPT, ATP luminescence, 48 h. Potency, µM (top dose mostly 46.2 µM), hits mostly inhibitors. 12% of 420,000 active; further: nearly all actives have a fitted effect of over 55% in size
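Cell growth measured by CellTiter-Glo luminescence after a minimum 48 h, 37 C compound exposure with 20 nM CPT in Tdp1-knockout DT40 cells stably expressing hTDP1, seeded 400/well; qHTS titration format.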
DT40 TDP1 no CPT = qHTS for Inhibitors of human tyrosyl-DNA phosphodiesterase 1 (TDP1): qHTS in cells in absence of CPT | DT40 Tdp1-/- hTDP1 cells, no CPT, ATP luminescence, 48 h | 15% of 420,000 active | Potency, µM (doses to about 46.2 µM), usual class: inhibitors; further: nearly all actives have a fitted effect of over 55% in size
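Readout: luminescence from CellTiter-Glo after 30 min in the dark at RT. Cells: DT40 Tdp1-/- with stable hTDP1, 400/well. Exposure: compounds alone, ≥48 hr, 37 °C.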
IL1B secr inh = qHTS for Inhibitors of Inflammasome Signaling: IL-1-beta AlphaLISA Primary Screen; THP-1 LPS/ATP IL-1B secretion, AlphaLISA, 16 h; hits give low values; activity change, % at 57.5 µM; 4.7% of 360,000 active; in the data active means activity change below about -50%; inconclusive means mostly about -30% to -49%
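Secreted IL-1B measured by AlphaLISA bead assay after 16 h compound exposure of THP-1 cells; compounds (final up to 57.5 uM) added 1 h before LPS (250 ng/mL) and ATP (1.25 mM) stimulation; lower signal means less secretion.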
A number is an active result; – = inactive; ? = inconclusive; · = not tested or not shown; [ ] = dose if it differs, or a comment. Shown are actives, neighbours in structure and some others; about 19% of the full set was active somewhere. Unless noted, the call rests on the fitted dose curve; in most records, active means well fitted curve in the direction sought with a large enough effect; inconclusive means small, poorly fitted or top-dose-only effect, or another doubt; inactive means no such curve, though single readings can be large; an effect the other way counts as inactive or inconclusive.

SMILES	HT1080 IDH1KD tx	HT1080NT lethal	DT40 TDP1 CPT	DT40 TDP1 no CPT	IL1B secr inh
COc1ccc(N(CC(=O)Nc2ccc3c(c2)OCO3)S(=O)(=O)c2ccccc2)c(OC)c1	–	–	21µM	18µM	–
CCOc1cccc(CNCCCSc2ncccn2)c1	–	–	4.6µM	15µM	–
CCCCCCN1C[C@@H](n2cc(COC(=O)c3ccccc3)nn2)[C@H](O)C[C@@H]1c1ccccc1	–	–	?	?	–
Cc1ccc2c(c1)/C(=C/c1ccc(F)cc1)C(=O)N2	?	?	?	20.6µM	-74.6
O=C(CCNc1ccc(F)cc1)c1ccco1	–	–	3.3µM	7.3µM	–
O=C(Nc1ccc(Cl)c(Cl)c1)Nc1nc(-c2ccccc2)cs1	–	–	12µM	13µM	–
CCCCn1nnnc1C(c1ccccc1)N1CCN(c2ncccc2C(F)(F)F)CC1 (stereo unspecified)	?	?	?	18.4µM	-51.1
COc1ccccc1Nc1nc(-c2cccnc2)cs1	–	–	?	?	-95
O=C(CSCc1ccccc1Br)N/N=C/c1ccccc1C(=O)O	–	–	–	–	–
O=C(CCl)NC(Cc1ccccc1)C(=O)OCC(=O)c1ccc(-c2ccccc2)cc1 (stereo unspecified)	?	–	?	?	-86
COc1ccccc1NC(=O)C(=O)N/N=C(\C)CC(=O)Nc1ccc(OCc2ccccc2)cc1	–	–	–	?	–
Cc1ccc(NC(=O)NCCN2CCN(c3ccccc3)CC2)cc1Cl	?	–	?	?	?
CCN1CCN(c2ncnc3scc(-c4ccc(C)cc4)c23)CC1	–	–	?	?	–
Cc1ccccc1-c1nc(NCC2CC2)nc2ccsc12	–	–	23.1µM	?	–
Cn1c(=O)cc2c3c(c(N4CCCCC4)ccc31)C(=O)c1ccccc1-2	–	–	?	10.3µM	–
Cc1ccc2nc(SCC(=O)N3CCCC3)[nH]c2c1	–	–	–	–	–
Cc1ccccc1OCC(=O)NCC(=O)OCC(=O)c1ccc(-c2ccccc2)cc1	·	·	–	?	·
Clc1nc(CN2CCOCC2)nc2sc3c(c12)CCC3	–	–	–	–	–
COc1ccc(C2C3=C(CCCC3=O)N(CC(=O)O)C3=C2C(=O)CCC3)cc1Cl	–	–	–	–	–
CCCCN(CC)CCNC(=O)c1cc2c(-c3ccc(Cl)cc3)nn(C)c2s1	21µM	21µM	?	?	-97
Cn1cccc1-c1cc(C(=O)N/N=C/c2cccc(O)c2)[nH]n1	–	–	?	?	-69.8
CCCN(CCC)CCCNC(=O)c1cc2cc3ccc(Cl)cc3nc2o1	–	–	?	?	–
Cc1ccnc(NCc2c(O)ccc3ccccc23)c1	–	–	–	–	–
CN1CCC(N(C)C(=S)NCCc2ccccc2)CC1	–	–	–	–	–
N#C/C(=C/c1ccc(N2CCCCCC2)o1)c1ccc(F)cc1	9.2µM	?	5.2µM	4.6µM	-70
SMILES	HT1080 IDH1KD tx	HT1080NT lethal	DT40 TDP1 CPT	DT40 TDP1 no CPT	IL1B secr inh
O=C(NNC(=O)c1cccc(Br)c1)Nc1ccc(Cl)cc1	–	–	23µM	?	–
CC1CCCC(C)N1C(=O)COC(=O)c1c[nH]c2ccccc12 (stereo unspecified)	–	–	–	3.3µM	–
CNCCCCCCCCSc1nc(C(C)C)ccc1C(=O)c1cccs1	·	·	4.2µM	4.2µM	·
COC[C@@H]1CCCN1[C@H]1CS(=O)(=O)N[C@@H]1COCc1ccccc1	–	–	–	–	–
COc1ccc(-c2ccc3c(c2)[C@@H]2C[C@H](N(C)C(=O)C(C)(C)C)[C@H]([C@H](C)O)C(=O)N2CC3)cc1	–	–	?	?	–
Cc1cc2nc(-c3cccc(Cl)c3)c(CC(C)(C)C)n2c(C)c1Br	–	?	?	?	–
O=C(O)CN1C(=O)/C(=C/c2ccc(N3CCCCC3)o2)SC1=S	–	–	?	23µM	–
CC/C=C1/N=C2C(=O)N(C)C(=O)N=C2N(C)N1	·	·	0.089µM	?	·
Cc1ccc(C)c(OCC(=O)N(Cc2nnc(-c3ccccc3Cl)o2)C2CC2)c1	–	–	?	?	–
CCOC(=O)/C(=C\C=C1/Sc2cc(OCC)c(OCC)cc2N1CC)C(C)=O	–	–	1.8µM	2.3µM	-93
COc1ccc(N(Cc2cc3cccc(C)c3[nH]c2=O)S(=O)(=O)c2ccc(OC)cc2)cc1	–	–	?	?	–
COc1ccc(CCN(C)C(=O)c2cccc(S(=O)(=O)N3CCN(c4ccc(F)cc4)CC3)c2)cc1OC	?	–	14.6µM	16.4µM	–
COc1ncccc1C(=O)NC1CCCc2c1cnn2-c1ccc(C)c(C)c1 (stereo unspecified)	–	–	16µM	16µM	–
CC(=O)Nc1ccc(C(=O)COC(=O)C2CCCCC2)c(F)c1	–	–	–	–	–
COc1ccc(NC(=O)Nc2cccc3c2O[C@H](CN(C)Cc2ccc(-c4ccccc4)cc2)[C@@H](C)CN([C@H](C)CO)C3=O)cc1	–	–	8.2µM	12µM	–
CN1CCC(N(C)S(=O)(=O)c2ccc(NC(=O)Cc3ccc(F)cc3)cc2)CC1	–	–	–	–	–
CCc1ccccc1NC(=O)Cn1c(=O)n(-c2ccc(C)cc2)c(=O)c2cc(OC)c(OC)cc21	·	·	–	–	·
CCOC(=O)c1c(C)[nH]c(CCC(=O)NCc2ccc(OC)cc2OC)c1C	·	·	?	16.4µM	·
C[C@H](CO)N1C[C@H](C)[C@@H](CN(C)C(=O)Nc2cc(F)ccc2F)Oc2ncc(-c3cccc(F)c3)cc2C1=O	–	–	?	?	–
CN(C(=O)c1ccc2c(c1)N(Cc1ccccc1F)C(=O)c1ccccc1S2(=O)=O)C1CCCCC1	·	·	?	23µM	·
Cc1ccc2cc(/C=C/C(=O)c3ccco3)c(Cl)nc2c1	12µM	?	10µM	21µM	·
CCCCc1c(-c2ccccc2OC)ncn1CCc1ccc(OC)cc1	?	16µM	18µM	23µM	-79
O=C(Nc1nc(-c2ccco2)c(-c2ccco2)s1)C1CCC1	–	–	14.6µM	18.4µM	?
CCOC(=O)c1ccc(N2C(=O)c3n[nH]c(C)c3C2c2ccccc2)cc1 (stereo unspecified)	–	–	–	–	–
CCCNC(=O)c1cccc(Br)c1	–	–	–	–	–
CC1(c2nnc(-c3cccc(Cl)c3)o2)CC(c2cccnc2)=NO1 (stereo unspecified)	–	–	?	–	–

From PubChem
